Experimental findings from PubChem BioAssay (NCATS) are described below.

Records with an inconclusive call do not appear. A number with no mark means an inactive call. Active and inactive are the calls of the source. The call rests on the fitted dose curve; in most records, active means well fitted cell-killing curve with a large enough effect; inconclusive means small, poorly fitted or top-dose-only effect; inactive means flat fitted curve, though single readings scatter. Numbered stars: 1 amine (or outer) side, 2 acyl side, 3 side chain; on linkers, the order of the positions; unused ones are H or OH. Bridge positions count the residues as written; N and C are the ends. Square brackets hold non-standard residues; d marks the D form. Peptide text beside a SMILES is read from it. I, II: the chains in the order shown. Actinocin(9to1) = Cc1c2oc3c(C)ccc(C(=O)[*:1])c3nc-2c(C(=O)[*:2])c(N)c1=O; NMeV = CN[C@H](C(=O)O)C(C)C; Sar = CNCC(=O)O
On the % scale 0 is the no-effect control and ±100 the full control effect; potency means the concentration at half of the fitted maximal effect.

A short description of the experiment: Cell Viability - LYMP2-021 (AID 974).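 Further: compound exposure lasts 24 hours at 37 °C; nearly all actives have a fitted effect of over 55% in size.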 The settings on record: LYMP2-021 lymphoblastoid cells viability; series mostly up to 92.2 µM; activity change, negative = cytotoxicity: at the top concentration. An excerpt: NIH Chemical Genomics Center [NCGC]
NIH Molecular Libraries Screening Centers Network [MLSCN]
National Institutes of Environmental Health Sciences [NIEHS]
National Toxicology Program [NTP]
We have developed a 1536-well cell-based assay for quantitative high throughput screening (qHTS) against a number of cell lines to determine in vitro cytotoxicity of small molecules. This particular assay uses a human lymphoblastoid cell line (LYMP2-021) purchased from Coriell Institute for Medical Research.
NCGC Assay Protocol Summary:
The CellTiter-Glo luminescent cell viability assay (Promega) is a homogeneous method to measure the number of viable cells in culture. The end point readout of this assay is based on quantitation of intracellular ATP, an indicator of metabolic activity, using the luciferase reaction. Luciferase catalyzes the oxidation of beetle Luciferin to oxyluciferin and light in the presence of ATP. The luminescent signal is proportional to amount of ATP present.
Using the CellTiter-Glo luminescent cell viability assay, the amount of cellular ATP was measured in the lymphoblastoid cell line with complete culture medium following compound treatment for 24 hours. The assay was performed in opaque white Kalypsys 1536-well plates. In the screen, tetraoctylammonium bromide was used as positive control. Library compounds were measured for their ability to cause acute toxicity in the cell line, as reflected by a decrease in intracellular ATP levels, in a concentration-dependent manner. […] AC50 values were determined from concentration-response data modeled with the standard Hill equation.
qHTS protocol for CellTiter Glo lymphoblastoid cellular assay
[Step] [Parameter] [Value] [Description]
1. Reagent; 5 uL; 2500 lymphoblastoid cells/well
2. Time; 5 hr; 37 C incubation
4. Controls; 23 nL; Tetraoctylammonium bromide 6.4pM to 92 uM
5. Time; 24 hr; 37 C incubation
6. Reagent; 5 uL; CellTiter Glo reagent
7. Time; 30 min; Room Temperature
8. Detection; Luminescence; Viewlux plate reader
Keywords: cell viability, cytotoxicity, lymphoblastoid cell line, luminescence, NTPHTS, NTPHTS_NCGC, NIEHS, DSSTox, MLSMR, MLSCN, NIH Roadmap, qHTS, NCGC
With `NC(=NCCCCCCN=C(N)/N=C(\N)Nc1ccc(Cl)cc1)/N=C(\N)Nc1ccc(Cl)cc1`, the Potency was 39.8 µM (active).

Take `O=C(O)CCCCC(=O)O`: the “activity change, negative = cytotoxicity” value is 1.05%.

For the compound `Cc1c2oc3c(C)ccc(C(=O)N[C@@H]4C(=O)N[C@H](C(C)C)C(=O)N5CCC[C@H]5C(=O)N(C)CC(=O)N(C)[C@@H](C(C)C)C(=O)O[C@@H]4C)c3nc-2c(C(=O)N[C@@H]2C(=O)N[C@H](C(C)C)C(=O)N3CCC[C@H]3C(=O)N(C)CC(=O)N(C)[C@@H](C(C)C)C(=O)O[C@@H]2C)c(N)c1=O` (I: T[dV]P[Sar][NMeV] / II: T[dV]P[Sar][NMeV]; ester I:1-I:C, II:1-II:C; linker I:N-II:N via Actinocin(9to1)), the Potency is 0.0025 µM (active).

For `Oc1ccc(O)cc1`, the Potency was 50.1 µM (active).

Take `COC1=CC(=O)C[C@@H](C)[C@]12Oc1c(Cl)c(OC)cc(OC)c1C2=O`: the “activity change, negative = cytotoxicity” value was -7.7%.

As to `CC/C(=C(/CC)c1ccc(O)cc1)c1ccc(O)cc1`, the “activity change, negative = cytotoxicity” value is -23.5%.

Consider `O=c1ccc2ccccc2o1`, for which the “activity change, negative = cytotoxicity” value was 0.727%.

Consider `C=CCc1ccc(O)c(OC)c1`, for which the “activity change, negative = cytotoxicity” value was -0.0511%.

As for `C=C(CC)C(=O)c1ccc(OCC(=O)O)c(Cl)c1Cl`, the Potency was 39.8 µM (active).

On to `CCCCCCc1ccc(O)cc1O`, for which the “activity change, negative = cytotoxicity” value was -2.92%.

For `Nc1ccc(C(=O)O)cc1`, the “activity change, negative = cytotoxicity” value is -2.67%.

In the case of `COc1cccc2c1C(=O)c1c(O)c3c(c(O)c1C2=O)C[C@@](O)(C(=O)CO)C[C@@H]3O[C@H]1C[C@H](N)[C@H](O)[C@H](C)O1`, the Potency is 0.398 µM (active).

For `CC(O)C(=O)O` (stereo not given), the “activity change, negative = cytotoxicity” value is -1.96%.

As to `CN(C)/N=N/c1nc[nH]c1C(N)=O`, the “activity change, negative = cytotoxicity” value was -0.124%.

For the compound `CC(C)(C)CC(C)(C)c1ccc(OCCOCC[N+](C)(C)Cc2ccccc2)cc1`, the Potency is 31.6 µM (active).

For `O=C1OC(c2ccc(O)cc2)(c2ccc(O)cc2)c2ccccc21`, the “activity change, negative = cytotoxicity” value is -4.51%.

Turning to `C[C@]12CC[C@@H]3c4ccc(O)cc4CC[C@H]3[C@@H]1CC[C@@H]2O`, the “activity change, negative = cytotoxicity” value is -20.6%.

For the compound `CC(=O)Oc1ccc(C(c2ccc(OC(C)=O)cc2)c2ccccn2)cc1`, the “activity change, negative = cytotoxicity” value is -10.1%.

With `CC(=O)O[C@]1(C(C)=O)CC[C@H]2[C@@H]3C[C@H](C)C4=CC(=O)CC[C@]4(C)[C@H]3CC[C@@]21C`, the Potency was 39.8 µM (active).

`Oc1c(Cl)cc(Cl)cc1Sc1cc(Cl)cc(Cl)c1O`: the Potency was 39.8 µM (active).
